PostGolgi yeast: growth inhibition of a yeast mutant, post-Golgi transport screen. post-Golgi transport phenotypic cell assay. inhibition, % at 10 µM. hit rate 0.9% among 98,000;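 also: yeast cells grown in 1536-well plates; yeast grown about 18 h at 30C before absorbance read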
D1 mod: allosteric modulators of human D1 dopamine receptor; P21728; B-score at 10 µM; HEK293 D1, CRE-luciferase, dopamine EC30 potentiation; actives deviate in either direction; hit rate 5.9% among 58,000; AID 641;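 active = luminescence count or its row- and column-corrected plate score outside the 99.7% band of the plate's sample wells, on either side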
Target sequence (P21728 whole entry, looked up): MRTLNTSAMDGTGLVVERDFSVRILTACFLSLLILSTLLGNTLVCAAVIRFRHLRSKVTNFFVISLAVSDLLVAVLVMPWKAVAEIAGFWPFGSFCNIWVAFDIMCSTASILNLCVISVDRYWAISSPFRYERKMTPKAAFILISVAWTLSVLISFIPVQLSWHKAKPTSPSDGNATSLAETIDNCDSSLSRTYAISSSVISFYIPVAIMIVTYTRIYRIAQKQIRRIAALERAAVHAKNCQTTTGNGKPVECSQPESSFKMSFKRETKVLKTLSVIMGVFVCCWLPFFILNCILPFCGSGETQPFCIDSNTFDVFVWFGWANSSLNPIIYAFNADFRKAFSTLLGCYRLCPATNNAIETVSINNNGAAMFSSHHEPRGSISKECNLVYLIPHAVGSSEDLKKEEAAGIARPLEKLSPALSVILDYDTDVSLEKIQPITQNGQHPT
PLAP activator: human PLAP activation; purified PLAP enzyme, luminescent substrate read-out; hits give high values; activation fold at 20 µM; AID 696; hit rate 1.2% among 96,000; in the data active = activation fold above about 2
PostGolgi ctrl: yeast control strain growth, post-Golgi counter-screen; efflux-deficient yeast background strain, growth absorbance A615, 16 h; inhibition, % at 10 µM; AID 738; hit rate 5% among 98,000
DAT uptake mod: changed human dopamine transporter uptake under cocaine IC80 | LLC-PK1 hDAT cells, [14C]-dopamine uptake with cocaine IC80; actives deviate in either direction | hit rate 1.3% among 110,000 | B-score at 10 µM | AID 449768;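 active = Z score or B-score, a plate-position-corrected score, falls beyond the plate's 99.7% confidence bounds, in either direction; inactive = both scores lie inside the 99.7% bounds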
Cav32 inh: blocks human Cav3.2 T-type calcium channel; AID 449739; B-score at 10 µM; Cav3.2-expressing cells, Fluo-4 calcium fluorescence FDSS; hits give low values; hit rate 4% among 100,000; O95180;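 active = single-dose well whose peak fluorescence ratio is a statistical outlier from its plate by either plate-standardised score or position-corrected B-score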
Numbers stand for hits; 0 = inactive; - = no result shown. Shown are actives, neighbours in structure and some others; about 12% of the full set was active somewhere. Rule as the data show it, unless noted: active = inhibition above about 30%; inactive = the rest.

SMILES	PostGolgi yeast	D1 mod	PLAP activator	PostGolgi ctrl	DAT uptake mod	Cav32 inh
CC(=O)N1CCCc2cc(S(=O)(=O)Nc3ccc4c(c3)OCO4)ccc21	0	0	0	33	0	0
COC(Cc1n[nH]c(=S)n1-c1ccc(Cl)cc1)OC	0	-	0	0	0	0
COc1cccc(N(C(=O)CNC(=O)c2ccco2)C(C(=O)NC2CCCCC2)c2ccncc2)c1 (stereo not drawn)	0	-	0	37.9	0	0
O=S(=O)(Nc1ccc(N2CCCCC2)cc1)c1cccc2cccnc12	0	0	0	38	0	0
Nc1nnc(SCc2cccc(C(F)(F)F)c2)s1	0	0	0	0	-2.69	0
CCc1ccc(C(C)NC(=O)c2ccc(F)cc2)cc1 (stereo not drawn)	0	-	0	0	0	-4.1
COc1ccc(NC(=O)CCc2nc(-c3ccccc3F)no2)cc1	0	0	0	0	0	0
COc1ccc(C(=O)Nc2cccc(OC)c2)cc1	0	-3.7	0	0	0	0
CCCC(=O)Nn1cnc2c(c1=O)C1(CCCC1)Cc1ccccc1-2	0	-	0	0	0	0
O=C(c1ccc(Br)cc1)N1CCN(S(=O)(=O)c2ccccc2)CC1	0	0	0	35	0	0
CCOCCCNC(=S)NNC(=O)CCn1nc(C)c(Br)c1C	0	-	2.9	0	0	0
COC(=O)c1ccc(C2C(C(=O)Nc3ccc(C)cc3C)=C(C)Nc3ncnn32)cc1 (stereo not drawn)	0	0	0	0	0	0
CCOc1ccc(N(CC(=O)N2CC=C(c3ccccc3)CC2)S(=O)(=O)c2c(C)noc2C)cc1	0	-	0	0	0	-4.8
Cc1ccc(C(=O)NNC(=O)c2ccc(SCC3CCCO3)c([N+](=O)[O-])c2)cc1 (stereo not drawn)	0	-	0	0	0	0
CN(C)CCNC(=O)C12CC3(C)CC(C)(CC(C)(C3)C1)C2	0	-	0	0	0	0
Cc1cc(C)c(C#N)c(SCS(=O)Cc2ccc(Cl)cc2)n1 (stereo not drawn)	0	0	0	38	0	0
CCOc1ccc(N2C(=O)CC(Sc3ncccn3)C2=O)cc1 (stereo not drawn)	0	0	0	0	0	0
CCN(CC)C(=O)C(=O)N/N=C/c1ccc(Br)cc1	0	-	0	0	0	0
O=C(CC(c1ccccc1)c1ccccc1)Nc1ccc2c(c1)OCCO2	0	-	0	0	0	-3.59
CCOc1cc(C2C(C(=O)N3CCCCC3)=C(C)NC3=C2C(=O)CCC3)cc(Br)c1O (stereo not drawn)	0	0	0	0	0	0
Cc1cc(C)c(NC(=O)CN(C2CCCCC2)C2CCCCC2)c(C)c1	31.8	-	0	52.8	0	0
O=C(c1ccc(Br)o1)N1CCN(c2ccccn2)CC1	0	0	0	0	2.4	0
CC(C)Oc1ccc(C2C(C(=O)c3ccco3)=C(O)C(=O)N2CCCN(C)C)cc1 (stereo not drawn)	-	0	-	-	-	-
Cc1ccc(C)c(CN2CCCN(C(=O)Cn3ncc4c3-c3ccccc3OC4)C2)c1	0	-	0	0	0	-6
COCCn1nnnc1CN(CCc1ccccc1)Cc1cc2ccc(C)cc2[nH]c1=O	0	0	0	0	0	0
SMILES	PostGolgi yeast	D1 mod	PLAP activator	PostGolgi ctrl	DAT uptake mod	Cav32 inh
CS(=O)(=O)N(Cc1ccccc1)c1ccc(C(=O)N2CCN(c3cccc(Cl)c3)CC2)cc1	0	-	0	0	0	0
Fc1ccc(Br)cc1C1C=C(c2ccc(Br)s2)Nc2ncnn21 (stereo not drawn)	0	0	0	0	0	-2.9
CCOCCCNC(=O)C1CCN(C(=O)N(C)C)CC1	43	0	0	0	0	0
Clc1cccc(Cl)c1Cn1cnc2c(N3CCCCCC3)ncnc21	0	0	0	34.0	0	0
COc1ccc(Oc2ncnc3c2oc2ccc(Br)cc23)cc1	-	0	0	-	-7.4	0
COC(=O)C1=C(C)N=C2SC(C)C(=O)N2C1c1cccs1 (stereo not drawn)	0	-	0	0	0	0
Cc1nn(CCC(=O)NNC(=S)NCC(C)C)c(C)c1Br	0	-	2.5	0	0	0
O=C(COc1ccccc1)Nc1ccc(OC(F)(F)C(F)F)c(NC(=O)COc2ccccc2)c1	0	-	0	0	0	0
O=C(NCC1CCCC(CNC(=O)N2CCc3ccccc32)C1)N1CCc2ccccc21 (stereo not drawn)	0	-	0	0	0	-5
O=C1COc2ccc(C(=O)CSc3nnc(Cc4cccs4)n3-c3ccc(Cl)cc3)cc2N1	0	-	0	0	0	-3.9
O=C(c1nn(Cc2ccccc2)c(=O)c2ccccc12)N1CCN(C/C=C/c2ccccc2)CC1	0	-	0	0	4	-6.7
CCCCn1c(-c2ccccc2)nc2c(=O)n(C)c(=O)[nH]c21	0	0	0	0	0	0
CCCCCC(=O)Nc1cccc(C2=NOC3(C2)C[C@H](C(N)=O)N(C(=O)c2ccccc2C(=O)c2ccccc2)C3)c1 (stereo partly drawn)	-	-	-	-	3.7	0
Cc1ccccc1N1CCN(C(=O)c2ccccc2NC(=O)C2CC=CCC2C(=O)O)CC1 (stereo not drawn)	0	-	0	0	2.08	0
COC(=O)CSc1nc2c(c(=O)n(C)c(=O)n2C)n1CCC(C)C	0	-	0	0	0	0
CC(NC(=O)OCc1ccccc1)C(=O)N1CC(O)CC1C(=O)O (stereo not drawn)	0	0	0	0	0	0
Nc1cc(-c2ccc(Br)cc2)nn1S(=O)(=O)c1ccccc1	0	0	0	0	0	0
CCOC(=O)c1c(NC(=O)c2noc3c2CCCC3)sc(C)c1C	0	0	0	0	0	0
COC(=O)C1=C(C)N=C2SC(C)C(=O)N2C1c1ccc(C(=O)OC)cc1 (stereo not drawn)	0	0	0	35.8	0	-4.6
CCC(C)C(NC(=O)c1ccccc1NC(=O)c1ccc(OC)cc1)C(=O)NCc1ccco1 (stereo not drawn)	0	-4.7	2.1	0	0	0
Cn1c(=O)c2c(-c3ccccc3)n3c4ccccc4ncc3c2n(C)c1=O	-	0	-	-	0	0
Cc1cccc(OCC(=O)Nc2ccc(N3CCN(S(C)(=O)=O)CC3)cc2)c1C	0	0	0	0	0	0
Cc1cccc(N(CC(=O)NC2CCCCC2)C(=O)CCC(=O)Nc2cc(C)ccn2)c1	-	0	-	-	-	-
COc1cccc2c1nc(C)c1cc(C)oc12	0	0	0	31.1	0	0
CC1CCCCN1C(=O)CSc1nnc(CSc2ncccn2)n1C (stereo not drawn)	0	-	0	0	0	0
SMILES	PostGolgi yeast	D1 mod	PLAP activator	PostGolgi ctrl	DAT uptake mod	Cav32 inh
O=C(Cc1ccccc1)Nc1cccc(N2CCCC2)c1	0	0	0	0	0	0
Cc1cc(C)cc(-n2nnnc2SCC(=O)Nc2cccc(NC(=O)c3ccco3)c2)c1	0	0	0	0	0	0
Cc1cccc(Oc2coc3cc(OC(=O)c4cc5ccccc5oc4=O)ccc3c2=O)c1	0	-	0	0	0	0
Cc1cc(F)c(F)c(C(=O)N2CCN(C)CC2)c1Cl	0	0	0	0	0	0
COCCN1CN=C(Nc2nc3ccccc3s2)NC1	0	0	0	0	0	0
CCOC(=O)c1nc(NCc2cccnc2)c2ccccc2n1	0	2.7	0	0	0	0
CCOC(=O)c1c(NC(C)=O)sc2c1CCCNC2=O	0	0	0	0	0	0
CCc1ccc2nc(N3CCN(C)CC3)c(C#N)cc2c1	0	-4.9	0	0	0	0
O=C(CCl)c1ccc(Cc2ncc(C(F)(F)F)cc2Cl)s1	85.6	-	0	0	0	0
Cc1ccc(OCc2nc(C#N)c(NCc3ccc4c(c3)OCO4)o2)cc1	0	0	0	31	0	-6.5

Screening results from PubChem.
